The supplement of paper PMC8726507
Values without a mark were called inactive.

Tested on: Plasmodium falciparum NF54-HGL (transmission to Anopheles stephensi)
Assay: percentage of barcode signal found in uninfected mosquitoes (transmission-blocking activity); higher = stronger blocking of transmission to mosquito, active = 80 or more
Details: 10 µM; gametocyte preincubation time 24 h; readout time post-feed 8 days
Protocol: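 The mixture was fed to Anopheles stephensi in 96-well plates as blood meals tagged with DNA-barcoded Asaia bacteria. Eight days later, mosquitoes were classed infected or uninfected by luminescence (mean + 5 SD of unfed controls). Barcodes were quantified by Luminex MagPlex-TAG in the pooled uninfected and infected Asaia cultures, background-corrected, and the score is % of barcode signal in uninfected mosquitoes = 100*Iu/(Iu+Ii).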

| Compound | percentage of barcode signal found in uninfected mosquitoes |
| --- | --- |
| Cc1nc(-c2cccc(NCc3ccccc3)c2)[nH]c1C | 2.32% |
| N#Cc1ccc(-c2ccc(OCC(N)=O)cc2)cc1 | -1.66% |
| Clc1cccc(C(c2ccc(CN3CCNCC3)cc2)n2ccnc2)c1 (configuration not stated) | 89.4% (active) |
| CNC(=O)c1nn(C)c2c1C(C)(C)Cc1cnc(Nc3ccc(N4CCN(C)CC4)cc3)nc1-2 | 64% |
| Nc1ncnc2[nH]nc(Cc3cccc4ccccc34)c12 | 67.8% |
| CS(=O)(=O)c1ccccc1C(=O)N(Cc1ccccc1)c1ccccc1 | 5.09% |
| Cc1nnc(NC(=O)c2cn(-c3ccccc3)nc2-c2ccccc2C)o1 | 81% (active) |
| COC(=O)c1c(NC(=O)c2c(F)c(F)c(F)c(F)c2F)sc2c1CCCCC2 | 13.7% |
| O=C(c1ccco1)N(CCCn1ccnc1)c1nc2c(Cl)cccc2s1 | 17.2% |
| O=C(Nc1nc(-c2ccccn2)cs1)C1CC1c1ccccc1F (configuration not stated) | 53.8% |
| CC(C(=O)Nc1ccc2oc(-c3ccncc3)nc2c1)c1ccccc1 (configuration not stated) | -6.05% |
| COc1cccc(OCC(=O)c2ccc(Br)cc2)c1 | 13.7% |
| Cc1ccc(NC(=O)CC2COc3ccccc3O2)cc1Cl (configuration not stated) | 38.8% |
| Nc1ncc(-c2ccc(C(F)(F)F)nc2)cc1-c1ccc(C(F)(F)F)nc1 | 1.73% |
| CCCn1c(CNc2ccccc2O)nc2ccccc21 | 34.7% |
| Cc1nc(-c2ccccn2)nc(NCCc2ccc(S(C)(=O)=O)cc2)c1Cl | 67% |
| c1coc(CNc2nc(N3CCCCC3)nc3ccccc23)c1 | 38.7% |

Same assay, conditions: 20 µM; gametocyte preincubation time 24 h; readout time post-feed 8 days

| Compound | percentage of barcode signal found in uninfected mosquitoes |
| --- | --- |
| CC(C)NCC(=O)Nc1cccc(C(=O)Nc2cccc(C(F)(F)F)c2)c1 | 54% |
| CN1CCC(NCc2cccc(-c3ccc(S(=O)(=O)NCc4ccccc4)cc3)c2)CC1 | 98.6% (active) |
| COc1cc(C2=NCCN2)cc2cc(-c3ccc(C4=NCCN4)cc3)oc12 | 95.1% (active) |
| CCOC(=O)c1noc(N)c1-c1ccccc1 | 25.4% |
| CCOc1ccc(-c2nc(CNCCc3ccc(F)cc3)cs2)cc1 | 41.8% |
| NC(=O)c1cc(Br)ccc1OCCOc1ccccc1 | 0.0693% |
| Nc1ccc(C(=O)Nc2ccc(-c3nc4ccccc4o3)cc2)cc1 | -0.842% |
| Cn1ccnc1CNCCS(=O)(=O)c1cccc(Nc2ccc(-c3cccc(F)c3)cn2)c1 | 0.967% |
| NC(CC(=O)c1ccc(Cl)cc1Cl)C(Cl)(Cl)Cl (configuration not stated) | 86.9% (active) |
| CCc1ccc(C(NCc2nc(N)nc(N(C)C)n2)C(C)C)cc1 (configuration not stated) | 54.2% |
| c1ccc(Oc2ccc(-c3cc(N4CCOCC4)[nH]n3)cc2)cc1 | 1.03% |
| Cc1ccc(-c2nc(CN(Cc3ccccn3)C(C)C)cs2)o1 | 81.4% (active) |
| O=C(C1CCN(c2nnc(-n3cccc3)s2)CC1)N1CCC(Cc2ccccc2)CC1 | 28.5% |
| CC1CCCN(C(=O)C(C)Nc2cc(Cl)ccc2N2CCOCC2)C1 (configuration not stated) | 15.9% |
| COc1ccc(CCN2CCC(NCc3cccc(N(C)C)c3)CC2)cc1 | 94.9% (active) |
| COc1cc(Br)cc2cc(C(=O)Nc3cccc(C(F)(F)F)c3)c(=O)oc12 | 19.3% |
| CCCCOC(=O)Nc1cc2nc(C3CCCCC3)[nH]c2cc1N1CCCC1 | 33.9% |
| Cc1cc(O)nc(-n2nc(C)cc2C)n1 | 70.1% |
| COc1cc(C(F)(F)F)nc2ccc(C)c(N)c12 | -0.0386% |
| Cc1ccc(NC(=O)c2cc(S(=O)(=O)NC(C)(C)C)ccc2C)nc1 | 20.2% |
